Screening data as filed in PubChem BioAssay.
Most compounds without a hit are left out; they make up all but 3.2% or so of the library.
TMEM16A inh: TMEM16A chloride channel inhibitors, primary screen, cell-based, HTS; Anoctamin-1 (Mus musculus), Q8BHY3; HEK293 TMEM16A/YFP iodide influx fluorescence, ionomycin; normalized B-score (activity score, 25-100; higher = stronger inhibition) at 10 µM; 310,000 tested, 1.2% active; AID 588511, 2011;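 active means ratio plate-corrected score three or more library SD toward inhibition, starting fluorescence score within five deviations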;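 further: score derived from kinetic fluorescence span divided by baseline fluorescence per well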
TMEM16A act: TMEM16A chloride channel activators or potentiators, primary screen, cell-based, HTS | 340,000 tested, 0.3% active | Anoctamin-1 (Mus musculus), Q8BHY3 | HEK293 TMEM16A/YFP-H148Q/I152L, iodide quench fluorescence; active compounds read low | B-score at 10 µM | AID 623877, 2012;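 active means fluorescence-ratio B-score plate-corrected deviation score at least 3 library SD below zero, with starting fluorescence score within 5 deviations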;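 further: channel opened by trigger with iodide after compound preincubation; score built on the fluorescence ratio of max minus min over baseline; more negative score means more quench and so TMEM16A activation or potentiation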
CHT block: inhibitors of human choline transporter CHT; High affinity choline transporter 1 (Homo sapiens), Q9GZV3; CHT-expressing cells, membrane potential dye, choline response; active compounds read low; B-score at 10 µM; 310,000 tested, 0.86% active;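 active means B-score over 3 SD under the library average, and starting fluorescence ratio not unusually high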;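 further: choline stimulus applied at its EC90 after an EC20 pre-addition; B-score computed on integrated fluorescence ratio after choline addition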
HDAC3 inh: HDAC3 deacetylase inhibitors, primary screen, biochemical, fluorescence, cell-free homogeneous | Histone deacetylase 3 (Homo sapiens), O15379 | recombinant HDAC3, fluorogenic peptide/trypsin coupled | inhibition, % at 8.3 µM | 320,000 tested, 0.15% active; in the data active means inhibition above about 26%, passing the limit was not always enough
PHOSPHO1 block: PubChem AID 1565. Phosphoethanolamine/phosphocholine phosphatase (Homo sapiens), Q8TCT1. recombinant PHOSPHO1, absorbance phosphatase assay. inhibition, % at 13.3 µM. 290,000 tested, 1.1% active; in the data active means inhibition above about 60%
Target sequence (Q8TCT1 whole entry, looked up): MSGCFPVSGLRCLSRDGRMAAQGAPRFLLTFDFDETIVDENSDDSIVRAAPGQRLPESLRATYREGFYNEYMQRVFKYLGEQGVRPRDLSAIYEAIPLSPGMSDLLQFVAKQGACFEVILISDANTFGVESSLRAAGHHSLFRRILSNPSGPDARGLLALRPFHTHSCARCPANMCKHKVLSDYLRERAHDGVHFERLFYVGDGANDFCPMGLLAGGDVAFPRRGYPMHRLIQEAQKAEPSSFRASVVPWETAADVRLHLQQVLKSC
CHT allo act: CHT positive allosteric modulators, primary screen, cell-based, membrane potential dye, choline EC20; AID 488977, 2010; High affinity choline transporter 1 (Homo sapiens), Q9GZV3; B-score at 10 µM; CHT-expressing cells; active compounds read high; LV-AA mutant CHT in HEK293 cells; 310,000 tested, 0.49% active;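 active means initial fluorescence not abnormally high and integrated response B-score, plate-corrected, over 3 SD above library mean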
CHT block conf: CHT inhibitors, confirmation, cell-based, membrane potential dye, duplicate; shares compounds with CHT block; CHT-expressing cells, choline membrane potential dye; LV-to-AA substituted CHT, HEK293 cells; CHT activity remaining % of control (active compounds read low), % at 10 µM; 2,400 tested, 70% active; AID 493221, 2011;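 active means choline transporter activity left, mean of duplicates at 10 µM, below buffer-only control mean minus 3 SD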;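 further: depolarization triggered by choline at its EC90 following an EC20 pre-addition; 0% = hemicholinium-3 full block and 100% = buffer-only control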
HEK293 MPD ctr: membrane potential effects in parental HEK293, counter-screen for CHT inhibitor project, cell-based, membrane potential dye; 2,400 tested, 4% active; membrane potential ratio readout (active if shifted either direction beyond buffer ±3SD; no single direction) at 10 µM; choline response; active = decrease or increase beyond buffer ±3SD; shares compounds with CHT block; AID 493222, 2011;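 further: parental cells lack the transporter so any hit is non-specific; ratio is peak minus trough fluorescence over baseline after EC90 choline challenge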
* = called active by the depositor; ! = a repeat was not active.

How did CN1C(=O)C(=Cc2ccc(N3CCCCCC3)cc2)C(=O)N(C)C1=O do in these assays?
TMEM16A inh: inactive; TMEM16A act: inactive; CHT block: inactive; HDAC3 inh: 0.8; PHOSPHO1 block: -155.5; CHT allo act: inactive

What do the screens show for `Clc1cc(I)cc(Cl)c1NC1=NCCN1`?
TMEM16A inh: inactive; TMEM16A act: inactive; CHT block: -6.99*; HDAC3 inh: -0.1; CHT allo act: inactive; CHT block conf: 6.0%*; HEK293 MPD ctr: inactive

What do the screens show for `CCc1nc2ccc(Br)cc2c(=O)n1-c1ccccc1C(F)(F)F`?
TMEM16A inh: inactive; TMEM16A act: inactive; CHT block: inactive; HDAC3 inh: 0.4; CHT allo act: inactive

What do the screens show for `CC1C(=O)OC2CCN3CC4OC4(COC(=O)C(C)(O)C1(C)O)C23` (stereo unspecified)?
TMEM16A act: inactive

What do the screens show for `O=C(CCNC(=O)N1C[C@H]2C[C@@H](C1)c1cccc(=O)n1C2)Nc1cccc(Cl)c1`?
TMEM16A inh: inactive; TMEM16A act: inactive; CHT block: inactive; HDAC3 inh: 0.2; PHOSPHO1 block: 28.6; CHT allo act: inactive

What do the screens show for `CCOc1cc2c(cc1OCC)-n1cccc1C(c1cc(C)c(OC)cc1C)NC2` (stereo unspecified)?
TMEM16A inh: inactive; TMEM16A act: inactive; CHT block: -5.05*; HDAC3 inh: 4.1; PHOSPHO1 block: -24.5; CHT allo act: inactive; CHT block conf: inactive; HEK293 MPD ctr: inactive

Results for c1ccc2c(CN3CCN(C4CCCCC4)CC3)c[nH]c2c1 ?
TMEM16A inh: inactive; TMEM16A act: inactive; CHT block: inactive; HDAC3 inh: 4.0; PHOSPHO1 block: 15.6; CHT allo act: inactive

What do the screens show for `COc1ccc(/C=C2/C(=O)NC(=S)N(C3CC3)C2=O)cc1CN1C(=O)c2ccccc2C1=O`?
TMEM16A inh: inactive; TMEM16A act: inactive; CHT block: inactive; HDAC3 inh: 12.6; PHOSPHO1 block: -16.0; CHT allo act: inactive

What do the screens show for `CC(C)OCCCNC(=O)c1c(N)n(CC2CCCO2)c2nc3ccccc3nc12` (stereo unspecified)?
TMEM16A inh: inactive; TMEM16A act: inactive; CHT block: -5.07*; HDAC3 inh: -35.6; PHOSPHO1 block: 7.1; CHT allo act: inactive; CHT block conf: inactive; HEK293 MPD ctr: inactive

How did CC(=O)OCC[N+](C)(C)C do in these assays?
TMEM16A inh: inactive; TMEM16A act: -9.65*; CHT block: -7.46*!; HDAC3 inh: 4.7; PHOSPHO1 block: -3.8; CHT allo act: inactive; CHT block conf: 25.3%*; HEK293 MPD ctr: inactive

Results for CCn1c(P(C)(=O)O)nc2cc(NC(=O)c3ccccc3F)ccc21 ?
TMEM16A inh: inactive; TMEM16A act: inactive; CHT block: -12.4*; HDAC3 inh: 3.7; PHOSPHO1 block: 17.2; CHT allo act: inactive; CHT block conf: inactive; HEK293 MPD ctr: inactive

How did O=C1NC(=O)N(c2ccc(Cl)cc2)C(=O)/C1=C/c1coc2ccc(O)cc2c1=O do in these assays?
TMEM16A inh: inactive; TMEM16A act: inactive; CHT block: -5.87*; HDAC3 inh: -3.6; PHOSPHO1 block: 12.3; CHT allo act: inactive; CHT block conf: 58.6%*; HEK293 MPD ctr: inactive

Results for O=C(Cc1cc(=O)[nH]c(=O)[nH]1)N1CCN(CCO)CC1 ?
TMEM16A act: inactive; PHOSPHO1 block: 43.7

How did Brc1ccc2c(c1)C(OC1CN3CCC1CC3)c1ccccc1CS2 (stereo unspecified) do in these assays?
TMEM16A inh: inactive; TMEM16A act: inactive; CHT block: -6.53*; HDAC3 inh: 4.0; PHOSPHO1 block: -0.5; CHT allo act: inactive; CHT block conf: 34.3%*; HEK293 MPD ctr: inactive
